PubChem BioAssay (NCATS)
Results filed as inconclusive are left out. Calls of active or inactive are those of the source. Unless noted, calls come from the whole dose curve; as a rule, active = well fitted inhibition curve with a large enough effect; inconclusive = small, poorly fitted or top-dose-only effect; inactive = flat fitted curve, though single readings scatter.

Columns and labels:
[1] = qHTS drug screen for cell cycle checkpoint inhibitors in PARPi-resistant BRCA-mutant ovarian cancer cell lines. (AID 1963452; calls by dose curve; note: potency is the fitted concentration of half-maximal effect); settings: PEO1/OlaR viability, CellTiter-Glo luminescence, 96 h; for Z-AUC: stronger effect = lower value
How it was run: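 PEO1, PEO4 and PEO1/OlaR ovarian cancer cells, 600 per well, exposed 96 h at 37C to a dilution series. Viability read by CellTiter-Glo luminescence, normalized to DMSO and empty wells; activity summarized as Z-AUC.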

[2] = qHTS for identification of novel therapeutic agents for treatment of microphthalmiaassociated transcription factor (MiT) renal cell carcinoma (RCC) (AID 1963991; calls by dose curve; note: potency is the fitted concentration of half-maximal effect;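 for z-score: curves scaled with 100% = DMSO viability and 0% = empty wells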); settings: CellTiter-Glo, 48 h; for z-score: stronger effect = lower value; for Potency: active = Z-AUC below -0.8 in all three lines
How it was run: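 UOK109/UOK124/UOK145 (TFE3 fusions, three partners); 500 cells/well; MIPE v4.0, 1912 cpds, 11 conc.; 48 h, 37 C; CellTiter-Glo, 15 min RT; lum. Norm.: DMSO 100%, empty 0%.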

[3] = qHTS profiling for inhibitors of Plasmodium falciparum proliferation (AID 504749);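 note: 0% = DMSO vehicle and full inhibition = artemisinin control; nearly all actives have a fitted effect of over 60% in size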; settings: P. falciparum in erythrocytes, SYBR Green DNA, 72 h
How it was run: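 In a 72 h erythrocytic culture (37 C, humidified, 5% CO2) at 2.5% hematocrit and 0.3% starting parasitemia, compounds were tested; SYBR Green I in detergent lysis buffer stained parasite DNA overnight.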

[4] = measured here: PEO1 parental Z-AUC
[5] = TFE3-RCC UOK109 viability, measured here: UOK109 Z-AUC
[6] = TFE3-RCC viability, measured here: UOK124 Z-AUC
[7] = TFE3-RCC viability, measured here: UOK145 Z-AUC
[8] = at 28.7 µM (top of the series), parasite line A
[9] = at 28.7 µM (top of the series), parasite line B

C=C1C(=O)OC(CCCCCCCC)C1C(=O)O (stereo not given)
Z-AUC [1]: 0.778 (inactive)
Z-AUC [1, 4]: 0.453
Z-AUC ([1]; measured here: PEO4 Z-AUC): 0.342
z-score [2, 5]: 0.725
z-score [2, 6]: 0.792
z-score [2, 7]: 0.524

CC(C)n1nc(-c2ccc3oc(N)nc3c2)c2c(N)ncnc21
Potency [1]: 871 nM (active)
Z-AUC [1, 4]: -1.21
Z-AUC ([1]; measured here: PEO4 Z-AUC): -1.54
Potency ([2]; TFE3-RCC UOK109 viability): 37.2 nM (active)
z-score [2, 5]: -2.39
z-score [2, 6]: -2.58
z-score [2, 7]: -3.7

CC(C)C(C)C=CC(C)C1CCC2C3=CC=C4CC(O)CCC4(C)C3CCC21C (stereo not given)
Z-AUC [1]: 1.48 (inactive)
Z-AUC [1, 4]: 1.13
Z-AUC ([1]; measured here: PEO4 Z-AUC): 1.32
z-score [2, 5]: 0.762
z-score [2, 6]: 0.655
z-score [2, 7]: 1.94

O=C(O)c1cc(O)c2c(c1)C(=O)c1cccc(O)c1C2=O
Z-AUC [1]: -0.369 (inactive)
Z-AUC [1, 4]: -0.852
Z-AUC ([1]; measured here: PEO4 Z-AUC): -0.959
z-score [2, 5]: 1.17
z-score [2, 6]: -0.187
z-score [2, 7]: 1.5

CC1CCC(C(=O)N(c2cc(C#CC(C)(C)C)sc2C(=O)O)C2CCC(O)CC2)CC1 (stereo not given)
Z-AUC [1]: 0.0164 (inactive)
Z-AUC [1, 4]: -0.415
Z-AUC ([1]; measured here: PEO4 Z-AUC): -0.158
z-score [2, 5]: 1.18
z-score [2, 6]: 1.68
z-score [2, 7]: 0.196

Cc1cnc(C(=O)O)c[n+]1[O-]
Z-AUC [1]: -0.768 (inactive)
Z-AUC [1, 4]: -0.301
Z-AUC ([1]; measured here: PEO4 Z-AUC): -0.6
z-score [2, 5]: 1.58
z-score [2, 6]: 0.716
z-score [2, 7]: 0.578
activity, negative = inhibition [3, 8]: -1.49% (inactive)
activity, negative = inhibition [3, 9]: -8.14% (inactive)

COc1ccc(Cc2nccc3cc(OC)c(OC)cc23)cc1OC
Z-AUC [1]: -1.7 (inactive)
Z-AUC [1, 4]: -1.2
Z-AUC ([1]; measured here: PEO4 Z-AUC): 0.243
activity, negative = inhibition ([3]; at 12.8 µM (top of the series), parasite line A): 0.631% (inactive)
activity, negative = inhibition ([3]; at 12.8 µM (top of the series), parasite line B): 6.88% (inactive)

CC(=O)N[C@@H](CS)C(=O)O
Z-AUC [1]: 0.621 (inactive)
Z-AUC [1, 4]: 0.869
Z-AUC ([1]; measured here: PEO4 Z-AUC): 0.504
activity, negative = inhibition [3, 8]: -3.7% (inactive)
activity, negative = inhibition [3, 9]: 16.4% (inactive)

O=C(O)c1ccc(-c2c[nH]c3ncc(-c4ccccc4)cc23)cc1C1CCCC1
Z-AUC [1]: 0.296 (inactive)
Z-AUC [1, 4]: -0.104
Z-AUC ([1]; measured here: PEO4 Z-AUC): 0.0769
z-score [2, 5]: 1.28
z-score [2, 6]: 0.56
z-score [2, 7]: 0.0409

O=C1NC(=O)C(c2ccccc2)(c2ccccc2)N1
activity, negative = inhibition [3, 8]: 3.02% (inactive)
activity, negative = inhibition [3, 9]: -26.3% (inactive)

CO[C@H]1C=CO[C@@]2(C)Oc3c(C)c(O)c4c(O)c(c5c(c4c3C2=O)NC2(CCN(CC(C)C)CC2)N=5)=NC(=O)C(C)=CC=C[C@H](C)[C@H](O)[C@@H](C)[C@@H](O)[C@@H](C)[C@H](OC(C)=O)[C@H]1C
z-score [2, 5]: 0.267
z-score [2, 6]: 0.0618
z-score [2, 7]: 0.486

CCCNC(=O)NS(=O)(=O)c1ccc(Cl)cc1
activity, negative = inhibition [3, 8]: 14.4% (inactive)
activity, negative = inhibition [3, 9]: 10.3% (inactive)

C[C@@H](O)[C@H]1C(=O)N2C(C(=O)O)=C(S[C@@H]3CN[C@H](C(=O)N(C)C)C3)[C@H](C)[C@H]12
activity, negative = inhibition [3, 8]: 10.4% (inactive)
activity, negative = inhibition [3, 9]: 13.7% (inactive)

CC1(C)O[C@H]2C[C@@H]3[C@H]4CCC5=CC(=O)C=C[C@]5(C)[C@@]4(F)[C@@H](O)C[C@]3(C)[C@]2(C(=O)CO)O1
activity, negative = inhibition [3, 8]: -0.373% (inactive)
activity, negative = inhibition [3, 9]: -9.39% (inactive)

CO[C@H]1C=CC=C(C)C(=O)NC2=CC(=O)C(NCCN(C)C)=C(C[C@@H](C)C[C@H](OC)[C@@H](O)[C@@H](C)C=C(C)[C@@H]1OC(N)=O)C2=O
Potency ([2]; TFE3-RCC UOK109 viability): 2640 nM (active)
z-score [2, 5]: -1.45
z-score [2, 6]: -3.65
z-score [2, 7]: -1.68
